Among the data in PubChem BioAssay (NCATS) are Potency values, retold here.

Results filed as inconclusive are left out. Values without a mark were called inactive. Activity calls are given as the source filed them. Calls come from the whole dose curve; as a rule, active = well fitted curve in the direction sought with a large enough effect; inconclusive = small, poorly fitted or top-dose-only effect, or another doubt; inactive = no such curve, though single readings can be large; an effect the other way counts as inactive or inconclusive.

Assay [1] can be described thus: qHTS of pediatric cancer cell lines to identify multiple opportunities for drug repurposing: Primary screen for DAOY cells (AID 1347090). Note: nearly all actives have a fitted effect of over 55% in size. Note: potency is the fitted concentration of half-maximal effect. The gist of the method: (§1)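 Viability measured as metabolically active cells via CellTiter-Glo luminescence following 48 hours of compound exposure, 11-point dilutions in confirmatory testing. 500-1,000 cells/well plated 5 hours before dosing; controls were DMSO and 2.3 µM bortezomib.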

Assay [2] in a line: qHTS of pediatric cancer cell lines to identify multiple opportunities for drug repurposing: Primary screen for SJ-GBM2 cells (AID 1347091). Note: potency is the fitted concentration of half-maximal effect. Put shortly: as §1
A general note: In qHTS, concentration-response curves come from the screen itself.

Assay [3] can be described thus: qHTS of pediatric cancer cell lines to identify multiple opportunities for drug repurposing: Primary screen for BT-37 cells (AID 1347094). Note: potency is the fitted concentration of half-maximal effect. Put shortly:
(§2)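 Cells seeded at 500-1,000 cells/well in growth media, rested 5 hours at 37 degrees C, 5% CO2, then dosed; MIPE compounds at 11-point (from 0.78 nM) and NPC at 8-point (from 0.59 nM) final concentrations. Viability by CellTiter-Glo luminescence after 48 hours.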

A short description of assay [4]: qHTS of pediatric cancer cell lines to identify multiple opportunities for drug repurposing: Primary screen for U-2 OS cells (AID 1347096). Note: nearly all actives have a fitted effect of over 50% in size. Put shortly: (§3)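 Viability after 48 h compound treatment at 37C, 500-1,000 cells/well, read as ATP luminescence with CellTiter-Glo. Primary screens used 11-point (MIPE, 0.78 nM-46 µM) or 8-point (NPC, 0.59 nM-46 µM) final concentrations; follow-up screens used 11-point dilutions.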

Assay [5] in a line: qHTS of pediatric cancer cell lines to identify multiple opportunities for drug repurposing: Primary screen for Saos-2 cells (AID 1347097). Note: nearly all actives have a fitted effect of over 40% in size. Note: potency is the fitted concentration of half-maximal effect. Put shortly:
as §2

Assay [6] is described as follows: qHTS of pediatric cancer cell lines to identify multiple opportunities for drug repurposing: Primary screen for LAN-5 cells (AID 1347100). Note: potency is the fitted concentration of half-maximal effect. Put shortly:
as §3

Assay [7] in a line: qHTS of pediatric cancer cell lines to identify multiple opportunities for drug repurposing: Primary screen for BT-12 cells (AID 1347101). Note: nearly all actives have a fitted effect of over 25% in size. Note: potency is the fitted concentration of half-maximal effect. Put shortly: (§4)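 Cells (500-1,000/well) rested 5 h, then received compounds for 48 h; metabolically active cells were measured by CellTiter-Glo luminescence. Final concentrations spanned up to 46 µM (MIPE, 11-point) or 0.59 nM-46 µM (NPC, 8-point) in primary screens, 11-point in follow-ups.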

Assay [8] in a line: qHTS of pediatric cancer cell lines to identify multiple opportunities for drug repurposing: Primary screen for OHS-50 cells (AID 1347103). Note: nearly all actives have a fitted effect of over 40% in size. Note: potency is the fitted concentration of half-maximal effect. The gist of the method:
as §4

Assay [9] in a line: qHTS of pediatric cancer cell lines to identify multiple opportunities for drug repurposing: Primary screen for RD cells (AID 1347104). Note: nearly all actives have a fitted effect of over 55% in size. Note: potency is the fitted concentration of half-maximal effect. Put shortly: as §2
Assay [10] is described as follows: qHTS of pediatric cancer cell lines to identify multiple opportunities for drug repurposing: Primary screen for control Hh wild type fibroblast cells (AID 1347106).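 Note: series mostly up to about 46 µM; a drop in luminescence marks cytotoxicity and a rise apparent proliferation; nearly all actives have a fitted effect of over 55% in size.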 The gist of the method: as §3
Assay [11] in a line: qHTS of pediatric cancer cell lines to identify multiple opportunities for drug repurposing: Primary screen for Rh41 cells (AID 1347108). Note: nearly all actives have a fitted effect of over 70% in size. Note: potency is the fitted concentration of half-maximal effect. Put shortly: as §2
Assay [12] can be described thus: qHTS of pediatric cancer cell lines to identify multiple opportunities for drug repurposing: Primary screen for SK-N-SH cells (AID 1347098). Note: nearly all actives have a fitted effect of over 65% in size. Note: potency is the fitted concentration of half-maximal effect. The gist of the method:
as §4

The nature of assay [13]: qHTS of pediatric cancer cell lines to identify multiple opportunities for drug repurposing: Primary screen for NB1643 cells (AID 1347099). Note: nearly all actives have a fitted effect of over 50% in size. Note: potency is the fitted concentration of half-maximal effect. Put shortly: as §2
Assay [14] is described as follows: qHTS of pediatric cancer cell lines to identify multiple opportunities for drug repurposing: Primary screen for Rh18 cells (AID 1347102). Note: nearly all actives have a fitted effect of over 65% in size. Note: potency is the fitted concentration of half-maximal effect. Put shortly: as §3
The nature of assay [15]: qHTS of pediatric cancer cell lines to identify multiple opportunities for drug repurposing: Primary screen for MG 63 (6-TG R) cells (AID 1347105). Note: nearly all actives have a fitted effect of over 50% in size. Note: potency is the fitted concentration of half-maximal effect. Put shortly:
as §2

Assay [16] can be described thus: qHTS of pediatric cancer cell lines to identify multiple opportunities for drug repurposing: Primary screen for Rh30 cells (AID 1347107). Note: series mostly up to about 46 µM; nearly all actives have a fitted effect of over 75% in size. The gist of the method:
as §3

Assay [17] in a line: qHTS of pediatric cancer cell lines to identify multiple opportunities for drug repurposing: Primary screen for NB-EBc1 cells (AID 1347095). Note: potency is the fitted concentration of half-maximal effect. The gist of the method: as §2
Assay [18] is described as follows: qHTS of pediatric cancer cell lines to identify multiple opportunities for drug repurposing: Primary screen for A673 cells (AID 1347092). Note: nearly all actives have a fitted effect of over 45% in size. Note: potency is the fitted concentration of half-maximal effect. The gist of the method:
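Luminescence from CellTiter-Glo, taken after 15 min at room temperature, served as the proxy for metabolically active cells following 48 h treatment. Both potency and efficacy were taken from curves fitted to the titration data.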

Assay [19] can be described thus: qHTS of pediatric cancer cell lines to identify multiple opportunities for drug repurposing: Primary screen for SK-N-MC cells (AID 1347093). Note: potency is the fitted concentration of half-maximal effect. The gist of the method: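 Metabolically active cells were quantified by ATP-dependent luminescence (CellTiter-Glo, 15 min at room temperature) following 48 h treatment. Cells had been plated at 500-1,000 per well and settled for 5 h beforehand.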

Assay [20] can be described thus: qHTS of pediatric cancer cell lines to identify multiple opportunities for drug repurposing: Confirmatory screen for NB1643 cells (AID 1347109). Note: nearly all actives have a fitted effect of over 45% in size. Put shortly: as §3

On to `FC(F)(F)c1ccc(C=Cc2nc(COc3ccc(CCCCn4ccnn4)cc3)co2)cc1`, for which the Potency in assay [1] is 0.0187 µM (active); in assay [2], 0.0037 µM (active); in assay [3] it was 0.0109 µM (active); in assay [5] it was 0.0332 µM (active); in assay [6] it was 0.0059 µM (active); in assay [7], 0.0061 µM (active). Also, the Potency in assay [8] was 0.0077 µM (active); in assay [9], 0.0118 µM (active); in assay [11], 0.469 µM (active). Also, the Potency result in assay [4] and in assay [10] was “inactive” throughout.
As to `Cc1cn([C@@H]2C[C@@H](O)[C@H](CO)O2)c(=O)[nH]c1=O`, the Potency result in assay [1], in assay [2], in assay [3], in [4], in [5] and in assay [12] was “inactive” in each case. Besides, the Potency entry in assay [13], in assay [6], in assay [7], in [14], in [8] and in assay [9] was “inactive” each time. For the same molecule, the Potency result in assay [15], in assay [10] and in [16] was “inactive” each time.
Consider `COc1ccc(C=CC(=O)Nc2ccccc2C(=O)O)cc1OC`, for which the Potency entry in assay [1], in [2], in [3], in assay [17], in assay [4] and in assay [6] was “inactive” throughout. Also, the Potency result in assay [7], in assay [8], in [15], in assay [10] and in assay [11] was “inactive” each time. Moreover, in [13], the Potency was 5.9 µM (active).
As for `Nc1[nH]nc2nnc(-c3c(-c4ccccc4)nn4ccccc34)cc12`, the Potency was 2.96 µM (active) in assay [1]; 1.48 µM (active) in assay [18]; 0.0332 µM (active) in assay [19]; 2.73 µM (active) in [3]; 3.32 µM (active) in [17]; 4.29 µM (active) in assay [12]. Also, the Potency in assay [13] was 1.87 µM (active); in assay [6] it was 6.62 µM (active); in assay [7], 6.85 µM (active); in assay [14], 2.64 µM (active); in assay [8], 1.93 µM (active); in [9], 11.8 µM (active). For the same molecule, the Potency in assay [11] was 5.9 µM (active).
Consider `Cn1c(=O)c(-c2c(Cl)cccc2Cl)cc2cnc(Nc3cccc(C(=O)O)c3)nc21`, for which the Potency in assay [1] was 0.372 µM (active); in assay [2], 0.526 µM (active); in assay [19], 0.0935 µM (active); in assay [17], 1.32 µM (active); in assay [5], 0.743 µM (active). Also, the Potency entry in [3], in assay [12], in [13], in [7], in assay [9] and in assay [10] was “inactive” in each case. For the same molecule, the Potency entry in assay [16] and in [11] was “inactive” each time.
Turning to `Cn1cc(-c2ccc3nnc(Sc4ccc5ncccc5c4)n3n2)cn1`, the Potency in [1] was 11.8 µM (active); in assay [2], 0.0118 µM (active). The Potency result in [3], in assay [17], in assay [4], in [13], in assay [6] and in [7] was “inactive” in each case. The Potency entry in [14], in assay [8] and in assay [10] was “inactive” in each case.
As for `CN1c2ccccc2C(=O)N2CCc3c([nH]c4ccccc34)C21` (configuration not stated), the Potency entry in assay [1], in [2], in assay [3], in assay [4], in assay [6] and in assay [7] was “inactive” each time. For the same molecule, the Potency entry in assay [8], in assay [15], in assay [10], in [16] and in assay [11] was “inactive” in each case. Also, the Potency in assay [19] was 10.5 µM (active); in assay [13] it was 13.2 µM (active).
For `COc1cc(C=CC(=O)O)ccc1O`, the Potency result in [1], in assay [18], in [3], in [17], in assay [4] and in assay [5] was “inactive” each time. Further, the Potency result in assay [12], in assay [13], in [6], in assay [7], in assay [14] and in assay [9] was “inactive” throughout. Moreover, the Potency result in assay [15], in assay [10], in assay [16] and in assay [11] was “inactive” each time. Moreover, the Potency in assay [19] was 20.9 µM (active).
Take `COc1cc(CNC(=O)CCCCC=CC(C)C)ccc1O`: the Potency result in assay [1], in assay [2], in assay [3], in assay [17], in assay [4] and in assay [5] was “inactive” in each case. Moreover, the Potency entry in [7], in assay [9], in assay [15], in [10], in [16] and in [20] was “inactive” in each case.
For the molecule `C[C@@H]1CC=CC=CC=CC=C[C@@H](O[C@@H]2O[C@H](C)[C@@H](O)[C@H](N)[C@H]2O)C[C@@H]2O[C@](O)(C[C@@H](O)C[C@@H]3O[C@@H]3C=CC(=O)O1)C[C@H](O)[C@@H]2C(=O)O`, the Potency is 7.43 µM (active) in [1], 8.33 µM (active) in assay [19], 15.3 µM (active) in [7] and 9.68 µM (active) in assay [8]. The Potency result in [2], in [4], in assay [5], in [12], in [13] and in assay [6] was “inactive” each time. Besides, the Potency result in [10] was “inactive”.
For the molecule `O=C1NC(=O)C(c2cnc3ccccn23)=C1c1cn2c3c(cccc13)CN(C(=O)N1CCOCC1)CC2`, the Potency in [1] was 0.0235 µM (active); in assay [2] it was 0.0235 µM (active); in assay [19], 0.0235 µM (active); in assay [3], 19.3 µM (active); in [17] it was 0.0166 µM (active); in assay [13], 20.9 µM (active). In [15], the Potency is 0.469 µM (active). Further, the Potency entry in assay [4] and in [10] was “inactive” in each case.
`CNC1[C@H](O)C(O[C@@H]2C(O)C(O[C@H]3O[C@H]([C@@H](C)NC)CC[C@H]3N)[C@@H](N)C[C@H]2N)OC[C@]1(C)O` (some centres not stated): the Potency result in [1], in assay [18], in assay [19], in [3], in assay [17] and in assay [4] was “inactive” throughout. Besides, the Potency entry in assay [5], in [12], in [6], in assay [7], in assay [14] and in [8] was “inactive” throughout. For the same molecule, the Potency entry in assay [9], in [10], in [16] and in assay [11] was “inactive” in each case.
For the molecule `CN[C@@H](C)[C@H]1[C@H](O)C[C@@]2(C)[C@@H]3CC[C@H]4C(C)(C)[C@@H](NC)CC[C@@]45C[C@@]35CC[C@]12C`, the Potency entry in assay [1], in assay [2], in assay [3], in [17], in [4] and in assay [5] was “inactive” each time. For the same molecule, the Potency result in assay [13], in assay [6], in assay [7], in assay [14], in assay [15] and in assay [10] was “inactive” in each case. Further, the Potency result in assay [16] and in assay [11] was “inactive” in each case.
